In PubChem BioAssay (NCI) one finds growth data, which are given here for eight compounds.

About 83,000 compounds went through this panel and 20% of them were active in at least one assay; those are over-represented in the sample as a whole.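 Single-dose data. Exposure time 48 hours. Values below 10 considered active.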 Unmarked numbers belong to inactive results. Active and inactive are the calls of the source.

Some test systems named below: NCI-H23 lung; NCI-H226 lung; NCI-H322M lung; HOP-62 NSCLC; NCI-H460 lung; HOP-92 NSCLC; NCI-H522 lung; A549/ATCC NSCLC; 786-0 renal; COLO 205 colon; DU-145 prostate; K-562 leukemia; MALME-3M melanoma; MDA-MB-231 breast; RXF 393 renal; SF-268 CNS; SF-295 CNS; SF-539 CNS; UACC-257 melanoma; M14 melanoma.
What all share (test): NCI-60 one-dose screen, 48 h (100 = growth as untreated, 0 = no growth, -100 = all killed)
Details in all cases: 10 µM unless noted

Take `O=C(Nc1cccc(-n2ccc3c(NC(=O)c4ccccc4)nccc32)c1)c1cc(N2CCOCC2)cc(C(F)(F)F)c1`: the growth with NCI-H23 lung was 19.8%; in the experiment with NCI-H226 lung, 28.7%; in the experiment on NCI-H322M lung it was 30.8%; with HOP-62 NSCLC, 36.6%; in the experiment with NCI-H460 lung it was -11% (active); with HOP-92 NSCLC, 29.3%. The growth with NCI-H522 lung is -47.5% (active); in the experiment with A549/ATCC NSCLC, -8.84% (active); in the experiment on 786-0 renal, -31.6% (active); in the experiment on COLO 205 colon it was -51.4% (active); in the experiment on DU-145 prostate, -20.2% (active); with K-562 leukemia it was 4.28% (active). Moreover, the growth with MALME-3M melanoma is 32%; in the experiment with MDA-MB-231 breast, -16.6% (active); in the experiment on RXF 393 renal, -67.3% (active); in the experiment on SF-268 CNS, 8.26% (active); with SF-295 CNS, -24.4% (active); in the experiment on SF-539 CNS it was -23.2% (active). Also, the growth in the experiment on UACC-257 melanoma is 32%; with M14 melanoma, 9.34% (active).

As to `O=C(Nc1ccccc1F)Nc1ccccc1Cl`, the growth is 77.5% with NCI-H23 lung; 82.9% in the experiment on NCI-H226 lung; 103% in the experiment with NCI-H322M lung; 91.7% in the experiment on HOP-62 NSCLC; 92.4% with NCI-H460 lung; 97.3% in the experiment on HOP-92 NSCLC. In addition, the growth is 54.9% with NCI-H522 lung; 88.5% in the experiment on A549/ATCC NSCLC; 107% in the experiment with 786-0 renal; 137% with COLO 205 colon; 103% in the experiment on DU-145 prostate; 55.8% with K-562 leukemia. For the same compound, the growth is 74% with MALME-3M melanoma; 85.8% in the experiment with MDA-MB-231 breast; 91% in the experiment on SF-268 CNS; 81.4% with SF-295 CNS; 91% in the experiment with SF-539 CNS; 96.1% in the experiment on UACC-257 melanoma. Moreover, the growth in the experiment on M14 melanoma is 100%.

In the case of `O=C(Nc1ccc(-n2cc(-c3ccncc3)c(-c3ccc(O)c(Cl)c3)n2)cc1)c1ccc(Cl)c(Cl)c1`, the growth with NCI-H23 lung was 43.7%; with NCI-H226 lung it was 74.6%; in the experiment on NCI-H322M lung, 71.5%; with HOP-62 NSCLC it was 27.5%; in the experiment with NCI-H460 lung, 22.3%; in the experiment with HOP-92 NSCLC, 14.9%. The growth in the experiment with NCI-H522 lung is 26.3%; in the experiment with A549/ATCC NSCLC, 33.1%; in the experiment on 786-0 renal, -41.6% (active); in the experiment with COLO 205 colon, 64.9%; in the experiment with DU-145 prostate it was 46.1%; with K-562 leukemia, 11.7%. The growth in the experiment with MALME-3M melanoma was 46.8%; with MDA-MB-231 breast it was -33.8% (active); in the experiment on RXF 393 renal it was -83.2% (active); with SF-268 CNS, 54.5%; in the experiment on SF-295 CNS it was -16.3% (active); in the experiment with SF-539 CNS, 10.6%. Further, the values for the growth with UACC-257 melanoma and with M14 melanoma were 69.5% and -35.7% (active), respectively.

For the compound `Cc1cn(C2CC(F)C(CO)O2)c(=O)[nH]c1=O` (stereo unspecified), the growth is 90.3% in the experiment on NCI-H23 lung; 95.9% in the experiment on NCI-H226 lung; 85.9% in the experiment with NCI-H322M lung; 88.4% in the experiment with HOP-62 NSCLC; 51.8% in the experiment with NCI-H460 lung; 69% in the experiment on HOP-92 NSCLC. In addition, the growth in the experiment on NCI-H522 lung was 86%; in the experiment with A549/ATCC NSCLC, 84.7%; in the experiment with 786-0 renal it was 87.3%; in the experiment on COLO 205 colon, 116%; in the experiment on DU-145 prostate, 108%; in the experiment on K-562 leukemia, 58.3%. For the same compound, the growth is 85.1% in the experiment on MALME-3M melanoma; 98.3% in the experiment with MDA-MB-231 breast; 103% in the experiment with SF-268 CNS; 76.8% with SF-295 CNS; 107% with SF-539 CNS; 91.8% in the experiment with UACC-257 melanoma. In addition, the growth with M14 melanoma was 89%.

As for `COc1ccc(-c2c(NC(=O)Nc3ccc(Cl)c(C(F)(F)F)c3)cnn2-c2ccc(S(N)(=O)=O)cc2)cc1`, the growth in the experiment on NCI-H23 lung is 42.6%; with NCI-H226 lung, 75.8%; with NCI-H322M lung, 51%; in the experiment on HOP-62 NSCLC, 53.5%; in the experiment on NCI-H460 lung, 9.7% (active); in the experiment on HOP-92 NSCLC, 0.848% (active). Moreover, the growth in the experiment with NCI-H522 lung was 43.7%; in the experiment with A549/ATCC NSCLC, 39.2%; in the experiment with 786-0 renal it was 31.6%; in the experiment with COLO 205 colon, 34.7%; with DU-145 prostate, 53.5%; in the experiment with K-562 leukemia it was 11.7%. For the same compound, the growth is 34.2% with MALME-3M melanoma; 52.7% with MDA-MB-231 breast; 37.5% in the experiment with SF-268 CNS; 38.6% in the experiment on SF-295 CNS; 35.2% in the experiment on SF-539 CNS; 34.9% in the experiment on UACC-257 melanoma. In the experiment on M14 melanoma, the growth is 14.7%.

Regarding `Cc1ccc(-c2nc3c(N=Nc4ccc(S(N)(=O)=O)cc4)c(N)nn3c(N)c2C#N)cc1`, the growth with NCI-H23 lung is 43.9%; with NCI-H226 lung, 65%; in the experiment with NCI-H322M lung it was 66.1%; with HOP-62 NSCLC, 42.6%; with NCI-H460 lung, 27.9%; with HOP-92 NSCLC, 19.6%. Also, the growth is 28.7% with NCI-H522 lung; 63.1% in the experiment with A549/ATCC NSCLC; 64.5% in the experiment with 786-0 renal; 14.5% with COLO 205 colon; 34.6% with DU-145 prostate; 20.3% in the experiment on K-562 leukemia. In addition, the growth in the experiment with MALME-3M melanoma was 48.5%; in the experiment with MDA-MB-231 breast it was 40.1%; with RXF 393 renal it was 27.9%; with SF-268 CNS it was 34.5%; in the experiment with SF-295 CNS, 49.2%; in the experiment with SF-539 CNS it was 30.7%. The growth was 72.3% in the experiment on UACC-257 melanoma and 46.4% in the experiment with M14 melanoma.

In the case of `N#CC(C#N)=C(C#N)c1c[nH]c2ccccc12`, the growth in the experiment on NCI-H23 lung was 87.4%; in the experiment on NCI-H226 lung, 78.4%; with NCI-H322M lung, 110%; in the experiment on HOP-62 NSCLC it was 81.2%; in the experiment on NCI-H460 lung, 92.8%; in the experiment on HOP-92 NSCLC it was 41.2%. Also, the growth was 57.4% in the experiment on NCI-H522 lung; 80.4% in the experiment on A549/ATCC NSCLC; 82.4% in the experiment on 786-0 renal; 73.8% in the experiment with COLO 205 colon; 88% in the experiment with DU-145 prostate; 91.3% with K-562 leukemia. Moreover, the growth is 86.1% in the experiment on MALME-3M melanoma; 84.8% in the experiment with MDA-MB-231 breast; 88.2% in the experiment on RXF 393 renal; 90.7% with SF-268 CNS; 103% in the experiment with SF-295 CNS; 80.4% with SF-539 CNS. Besides, the results for the growth with UACC-257 melanoma and with M14 melanoma were 85.2% and 79.7%, respectively.

With `Cc1cccc(NC(=O)CCc2ccc(N3C(N)=NC(N)=NC3(C)C)cc2)c1`, the growth with NCI-H23 lung was 30.6%; with NCI-H226 lung, 100%; with NCI-H322M lung it was 42.7%; with HOP-62 NSCLC it was 24%; in the experiment on NCI-H460 lung, 19.8%; with HOP-92 NSCLC, 32.5%. For the same compound, the growth was 0.83% (active) in the experiment on NCI-H522 lung; 11.8% in the experiment with A549/ATCC NSCLC; -7.98% (active) in the experiment on 786-0 renal; 73.6% in the experiment on COLO 205 colon; 50.9% in the experiment on DU-145 prostate; 23.3% with K-562 leukemia. In addition, the growth with MALME-3M melanoma is 47.2%; in the experiment on MDA-MB-231 breast, 63.4%; in the experiment with SF-268 CNS it was 33.8%; with SF-295 CNS, 64.9%; in the experiment with SF-539 CNS, 23.9%; in the experiment on UACC-257 melanoma, 28.2%. Further, the growth with M14 melanoma is 64.8%.
